According to PubChem BioAssay (Tox21):
Inconclusive results are not listed. Active and inactive are the calls of the source. Unless noted, calls follow the shape of the dose curve; as a rule, active = well fitted curve in the direction sought with a large enough effect in the repeat runs; inconclusive = weak or mixed curves; inactive = no such curve, though single readings can be large; an effect the other way counts as inactive or inconclusive.

Assays:
[1] = biological target: Thyrotropin-releasing hormone receptor (Homo sapiens) (UniProt P34981); test: qHTS assay to identify small molecule agonists of the thyrotropin-releasing hormone receptor (TRHR) signaling pathway (AID 1346891; calls by dose curve; also: series mostly up to about 58 µM)
Sequence of Thyrotropin-releasing hormone receptor (Homo sapiens) (P34981 whole entry, looked up): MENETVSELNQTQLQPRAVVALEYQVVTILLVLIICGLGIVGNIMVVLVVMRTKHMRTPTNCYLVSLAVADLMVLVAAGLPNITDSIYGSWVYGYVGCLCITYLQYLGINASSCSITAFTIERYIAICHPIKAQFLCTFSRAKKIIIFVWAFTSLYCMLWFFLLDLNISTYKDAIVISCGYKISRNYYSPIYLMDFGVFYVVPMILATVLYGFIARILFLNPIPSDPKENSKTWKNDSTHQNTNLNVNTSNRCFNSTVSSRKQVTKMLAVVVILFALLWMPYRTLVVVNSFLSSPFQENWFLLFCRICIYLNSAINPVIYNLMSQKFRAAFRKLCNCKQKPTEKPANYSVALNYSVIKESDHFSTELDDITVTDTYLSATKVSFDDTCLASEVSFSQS
In short: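 TRHR-expressing HEK293 cells were plated 18 h at 37 °C/5% CO2, loaded with calcium dye 2 h at 37 °C, then given compound in DMSO; fluorescence was read kinetically for 3 min at 1 s intervals.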

[2] = Human pregnane X receptor (PXR) small molecule agonists, qHTS cell viability counter screen (AID 1346977); also: nearly all actives have a fitted effect of over 50% in size; also: potency is read from the fitted curve at half-maximal effect
In short: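 PXR-Luc HepG2 cells in medium with 5% charcoal-stripped FBS were pre-incubated 5hr, then exposed to compounds for 24hr at 37C. Viability was read in the same wells by CellTiter-Fluor fluorescence, reagent added after 23hr with a 1hr incubation.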

[3] = Caspase-3/7 induction in HepG2 cells by small molecules, qHTS assay (AID 1346978); also: nearly all actives have a fitted effect of over 15% in size
In short: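 Wild-type HepG2 cells, 2,000/well, settled 5 hr at 37 C and 5% CO2, then compound-treated for 17 hr; caspase-3/7 activity read by luminescent Caspase-Glo 3/7 after 30 min at room temperature.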

[4] = Caspase-3/7 induction in CHO-K1 cells by small molecules, qHTS cell viability counter screen (AID 1346979); also: nearly all actives have a fitted effect of over 35% in size; also: potency is read from the fitted curve at half-maximal effect
In short: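 Wild-type CHO-K1 cells were seeded at 1,500 per well, rested 5hr at 37 C, then exposed to compounds in DMSO. After 16hr, CellTiter-Fluor reagent was added and fluorescence read 1hr later as the viability measure.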

[5] = Caspase-3/7 induction in CHO-K1 cells by small molecules, qHTS assay (AID 1346980); also: nearly all actives have a fitted effect of over 15% in size
In short: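 Wild-type CHO-K1 cells exposed to compounds for 17hr at 37 C, 5% CO2. Caspase-3/7 activity then measured by Caspase-Glo 3/7 luminescence after 30min at room temperature.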

[6] = biological target: Nuclear receptor subfamily 1 group I member 2 (Rattus norvegicus) (UniProt Q9R1A7); test: Rat pregnane X receptor (rPXR) activation by small molecules, qHTS assay (AID 1346983); details: rPXR luciferase reporter cells, One-Glo luminescence, 24 h; max activation: stronger effect = higher value; also: nearly all actives have a fitted effect of over 20% in size
Sequence of Nuclear receptor subfamily 1 group I member 2 (Rattus norvegicus) (Q9R1A7 whole entry, looked up): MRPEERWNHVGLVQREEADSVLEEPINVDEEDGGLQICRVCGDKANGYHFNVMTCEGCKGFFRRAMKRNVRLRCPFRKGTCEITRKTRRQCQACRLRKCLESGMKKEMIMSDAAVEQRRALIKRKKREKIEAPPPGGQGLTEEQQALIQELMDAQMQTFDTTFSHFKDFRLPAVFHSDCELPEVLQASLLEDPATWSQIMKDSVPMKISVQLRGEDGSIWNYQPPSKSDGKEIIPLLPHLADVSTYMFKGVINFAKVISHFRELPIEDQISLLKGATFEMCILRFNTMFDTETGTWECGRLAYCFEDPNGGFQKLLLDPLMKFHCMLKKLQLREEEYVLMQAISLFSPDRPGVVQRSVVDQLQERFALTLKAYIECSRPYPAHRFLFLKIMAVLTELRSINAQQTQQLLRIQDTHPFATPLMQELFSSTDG
In short: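 Cell-based rPXR activation assay: rPXR cells, 2,000 per well, rested 5hr at 37 C, then exposed to compounds in DMSO for 24 hr at 37 C. Luciferase activity read by One-Glo luminescence after 30 min at room temperature.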

[7] = biological target: Voltage-gated inwardly rectifying potassium channel KCNH2 (Homo sapiens) (UniProt Q12809); test: Human Ether-a-go-go-Related Gene (hERG) channel small molecule antagonists: fluorescence cell-based qHTS assay (AID 1671200); also: nearly all actives have a fitted effect of over 50% in size; also: potency is read from the fitted curve at half-maximal effect
Sequence of Voltage-gated inwardly rectifying potassium channel KCNH2 (Homo sapiens) (Q12809 whole entry, looked up): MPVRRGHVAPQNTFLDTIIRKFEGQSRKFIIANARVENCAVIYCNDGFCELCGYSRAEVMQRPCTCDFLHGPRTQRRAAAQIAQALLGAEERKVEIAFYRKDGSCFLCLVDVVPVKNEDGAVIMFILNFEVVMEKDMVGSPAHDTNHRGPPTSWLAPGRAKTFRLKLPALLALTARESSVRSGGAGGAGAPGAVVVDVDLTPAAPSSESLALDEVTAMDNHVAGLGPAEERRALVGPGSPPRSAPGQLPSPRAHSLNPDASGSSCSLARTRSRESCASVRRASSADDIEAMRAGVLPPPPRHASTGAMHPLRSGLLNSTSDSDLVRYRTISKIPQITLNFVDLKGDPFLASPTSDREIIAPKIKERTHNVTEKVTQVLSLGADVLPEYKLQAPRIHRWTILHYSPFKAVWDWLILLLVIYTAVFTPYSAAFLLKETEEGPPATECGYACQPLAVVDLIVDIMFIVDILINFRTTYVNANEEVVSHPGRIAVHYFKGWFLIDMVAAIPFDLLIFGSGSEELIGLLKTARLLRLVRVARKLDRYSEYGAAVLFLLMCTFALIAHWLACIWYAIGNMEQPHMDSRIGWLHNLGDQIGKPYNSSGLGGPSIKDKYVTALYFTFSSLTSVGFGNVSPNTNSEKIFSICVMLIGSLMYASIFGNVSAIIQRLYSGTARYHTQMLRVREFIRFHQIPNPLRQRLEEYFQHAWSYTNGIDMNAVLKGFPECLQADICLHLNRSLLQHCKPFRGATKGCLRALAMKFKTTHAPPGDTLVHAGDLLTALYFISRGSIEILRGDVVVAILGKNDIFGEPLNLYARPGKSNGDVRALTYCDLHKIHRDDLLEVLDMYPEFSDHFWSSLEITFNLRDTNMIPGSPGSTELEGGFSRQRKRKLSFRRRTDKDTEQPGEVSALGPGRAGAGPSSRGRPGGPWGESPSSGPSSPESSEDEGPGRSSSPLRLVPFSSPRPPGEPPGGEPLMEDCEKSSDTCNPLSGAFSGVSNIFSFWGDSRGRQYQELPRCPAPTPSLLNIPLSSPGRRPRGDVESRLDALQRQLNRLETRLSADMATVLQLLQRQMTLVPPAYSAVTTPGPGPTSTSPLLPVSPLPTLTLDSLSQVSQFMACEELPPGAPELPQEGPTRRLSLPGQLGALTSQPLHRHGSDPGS
In short: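 U2OS cells expressing the channel were plated at 1000 cells/well, incubated overnight at 37 C, then loaded with FluxOR II thallium-sensitive dye for 1 h at room temperature in the dark, with a further 10 min at room temperature before stimulation.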

[8] = Caspase-3/7 induction in HepG2 cells by small molecules, qHTS cell viability counter screen (AID 1346981); also: nearly all actives have a fitted effect of over 30% in size; also: potency is read from the fitted curve at half-maximal effect
In short: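 Fluorescence read-out of live-cell protease activity (CellTiter-Fluor) after 1 hr with reagent. This was measured in the same wells as the caspase-3/7 luminescence, on HepG2 cells exposed to DMSO-dissolved compounds for 16 hr at 37 C.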

[9] = biological target: Nuclear receptor subfamily 1 group I member 2 (Homo sapiens) (UniProt O75469); test: Human pregnane X receptor (PXR) small molecule agonists, qHTS assay (AID 1346982); also: nearly all actives have a fitted effect of over 35% in size; also: potency is read from the fitted curve at half-maximal effect
Sequence of Nuclear receptor subfamily 1 group I member 2 (Homo sapiens) (O75469 whole entry, looked up): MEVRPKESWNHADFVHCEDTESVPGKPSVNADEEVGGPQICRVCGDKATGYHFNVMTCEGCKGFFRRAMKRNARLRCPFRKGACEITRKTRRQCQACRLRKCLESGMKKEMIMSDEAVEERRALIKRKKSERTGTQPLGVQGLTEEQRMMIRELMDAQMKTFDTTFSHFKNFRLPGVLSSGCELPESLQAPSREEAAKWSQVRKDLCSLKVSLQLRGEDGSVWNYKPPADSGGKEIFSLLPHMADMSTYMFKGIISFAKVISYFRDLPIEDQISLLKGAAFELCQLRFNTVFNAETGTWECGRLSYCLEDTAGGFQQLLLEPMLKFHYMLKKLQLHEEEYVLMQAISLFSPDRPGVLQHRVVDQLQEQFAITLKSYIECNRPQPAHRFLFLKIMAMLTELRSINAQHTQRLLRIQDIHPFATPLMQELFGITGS
In short: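 HepG2 PXR-Luc reporter line, 5% charcoal-stripped FBS; 5 hr pre-incubation, compound (DMSO) 24 hr at 37 C/5% CO2; ONE-Glo 30 min RT; luminescence read-out.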

[10] = biological target: Cytochrome P450 2C19 (Homo sapiens) (UniProt P33261); test: Cytochrome P450 Family 2 Subfamily C Member 19 (CYP2C19) small molecule antagonists: luciferase reporter qHTS assay (AID 1671197); also: nearly all actives have a fitted effect of over 65% in size; also: potency is read from the fitted curve at half-maximal effect
Sequence of Cytochrome P450 2C19 (Homo sapiens) (P33261 whole entry, looked up): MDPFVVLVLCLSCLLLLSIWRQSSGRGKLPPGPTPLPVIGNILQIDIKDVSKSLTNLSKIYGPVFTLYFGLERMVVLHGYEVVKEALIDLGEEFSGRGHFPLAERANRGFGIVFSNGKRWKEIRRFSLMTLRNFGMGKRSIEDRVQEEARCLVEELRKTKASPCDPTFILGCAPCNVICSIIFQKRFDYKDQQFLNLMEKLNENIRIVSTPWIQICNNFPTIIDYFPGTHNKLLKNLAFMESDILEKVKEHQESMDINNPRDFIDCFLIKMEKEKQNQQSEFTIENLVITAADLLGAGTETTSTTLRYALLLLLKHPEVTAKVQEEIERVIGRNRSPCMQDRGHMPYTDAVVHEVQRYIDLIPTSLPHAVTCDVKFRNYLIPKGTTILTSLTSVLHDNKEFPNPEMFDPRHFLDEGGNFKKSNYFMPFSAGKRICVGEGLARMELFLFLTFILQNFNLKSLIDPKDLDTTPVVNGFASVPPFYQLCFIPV
In short: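 CYP2C19 P450-Glo, 1536-well qHTS. Cpd + enzyme/proluciferin substrate 10 min RT; + NADPH regen, 37C 1 h; stop with luciferin detection reagent, 20 min RT, luminescence (RLU). Pos ctrl ketoconazole.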

[11] = biological target: Cytochrome P450 2C9 (Homo sapiens) (UniProt P11712); test: Cytochrome P450 Family 2 Subfamily C Member 9 (CYP2C9) small molecule antagonists: luciferase reporter qHTS assay (AID 1671198); also: nearly all actives have a fitted effect of over 50% in size; also: potency is read from the fitted curve at half-maximal effect
Sequence of Cytochrome P450 2C9 (Homo sapiens) (P11712 whole entry, looked up): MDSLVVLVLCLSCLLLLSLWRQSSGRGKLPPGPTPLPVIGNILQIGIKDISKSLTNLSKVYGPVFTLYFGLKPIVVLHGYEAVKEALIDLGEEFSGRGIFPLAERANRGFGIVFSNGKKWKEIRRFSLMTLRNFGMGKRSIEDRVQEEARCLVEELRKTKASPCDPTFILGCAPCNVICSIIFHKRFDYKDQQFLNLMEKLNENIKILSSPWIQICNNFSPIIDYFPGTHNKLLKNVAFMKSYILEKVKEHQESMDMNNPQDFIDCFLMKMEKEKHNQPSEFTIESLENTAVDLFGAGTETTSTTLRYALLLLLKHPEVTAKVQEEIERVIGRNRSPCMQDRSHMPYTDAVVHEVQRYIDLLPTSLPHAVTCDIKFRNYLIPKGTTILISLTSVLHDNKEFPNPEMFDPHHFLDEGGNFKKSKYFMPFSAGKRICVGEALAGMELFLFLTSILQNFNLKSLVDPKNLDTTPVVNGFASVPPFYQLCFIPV
In short: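 P450-Glo proluciferin substrate with CYP2C9 enzyme; 10 min RT preincubation, then NADPH regeneration 1 h at 37C; luciferin detection reagent 20 min RT, luminescence in relative luminescence units.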

[12] = biological target: Cytochrome P450 1A2 (Homo sapiens) (UniProt P05177); test: Cytochrome P450 Family 1 Subfamily A Member 2 (CYP1A2) small molecule antagonists: luciferase reporter qHTS assay (AID 1671199); also: nearly all actives have a fitted effect of over 50% in size; also: potency is read from the fitted curve at half-maximal effect
Sequence of Cytochrome P450 1A2 (Homo sapiens) (P05177 whole entry, looked up): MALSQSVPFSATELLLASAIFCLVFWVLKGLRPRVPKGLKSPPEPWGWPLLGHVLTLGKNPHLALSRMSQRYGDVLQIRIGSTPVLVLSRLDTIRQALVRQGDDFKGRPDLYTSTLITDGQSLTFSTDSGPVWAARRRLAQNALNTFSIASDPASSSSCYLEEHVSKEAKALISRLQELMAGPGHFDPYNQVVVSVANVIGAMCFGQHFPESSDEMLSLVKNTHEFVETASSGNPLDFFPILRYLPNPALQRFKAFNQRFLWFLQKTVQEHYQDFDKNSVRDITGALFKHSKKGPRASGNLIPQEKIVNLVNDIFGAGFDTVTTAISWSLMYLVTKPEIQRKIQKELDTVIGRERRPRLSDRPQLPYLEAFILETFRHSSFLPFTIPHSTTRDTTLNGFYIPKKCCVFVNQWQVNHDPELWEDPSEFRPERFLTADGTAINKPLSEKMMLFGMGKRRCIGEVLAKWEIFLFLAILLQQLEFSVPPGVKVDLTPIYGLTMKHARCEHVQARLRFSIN
In short: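 Luminescence readout (relative luminescence units) after luciferin detection reagent, 20 min RT. Preceded by 1 h room-temperature CYP1A2 reaction with NADPH regeneration solution following 10 min compound preincubation with enzyme and proluciferin substrate. Furafylline positive control.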

[13] = biological target: Cytochrome P450 2D6 (Homo sapiens) (UniProt P10635); test: Cytochrome P450 Family 2 Subfamily D Member 6 (CYP2D6) small molecule antagonists: luciferase reporter qHTS assay (AID 1671196); also: nearly all actives have a fitted effect of over 50% in size; also: potency is read from the fitted curve at half-maximal effect
Sequence of Cytochrome P450 2D6 (Homo sapiens) (P10635 whole entry, looked up): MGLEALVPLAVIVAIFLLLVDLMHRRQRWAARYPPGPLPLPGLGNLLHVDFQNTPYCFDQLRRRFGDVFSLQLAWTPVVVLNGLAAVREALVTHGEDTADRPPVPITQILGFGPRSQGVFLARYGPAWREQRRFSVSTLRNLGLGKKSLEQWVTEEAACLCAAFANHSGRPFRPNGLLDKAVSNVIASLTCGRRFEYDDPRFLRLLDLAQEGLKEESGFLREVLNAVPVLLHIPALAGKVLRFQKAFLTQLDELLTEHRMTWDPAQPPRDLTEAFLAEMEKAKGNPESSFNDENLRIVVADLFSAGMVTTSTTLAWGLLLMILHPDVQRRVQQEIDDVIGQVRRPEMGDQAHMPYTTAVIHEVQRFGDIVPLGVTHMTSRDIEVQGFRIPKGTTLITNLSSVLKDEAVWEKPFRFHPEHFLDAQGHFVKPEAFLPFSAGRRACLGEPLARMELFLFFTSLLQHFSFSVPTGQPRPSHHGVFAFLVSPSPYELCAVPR
In short: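 Luminogenic proluciferin substrate, CYP2D6 enzyme; 10 min RT preincubation with compound, NADPH regeneration system added, 1 h RT. Stop/detection reagent, 20 min RT, luminescence read (RLU). Signal proportional to CYP activity.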

[14] = biological target: Cytochrome P450 3A4 (Homo sapiens) (UniProt P08684); test: Cytochrome P450 Family 3 Subfamily A Member 4 (CYP3A4) small molecule antagonists: luciferase reporter qHTS assay (AID 1671201); also: nearly all actives have a fitted effect of over 50% in size; also: potency is read from the fitted curve at half-maximal effect
Sequence of Cytochrome P450 3A4 (Homo sapiens) (P08684 whole entry, looked up): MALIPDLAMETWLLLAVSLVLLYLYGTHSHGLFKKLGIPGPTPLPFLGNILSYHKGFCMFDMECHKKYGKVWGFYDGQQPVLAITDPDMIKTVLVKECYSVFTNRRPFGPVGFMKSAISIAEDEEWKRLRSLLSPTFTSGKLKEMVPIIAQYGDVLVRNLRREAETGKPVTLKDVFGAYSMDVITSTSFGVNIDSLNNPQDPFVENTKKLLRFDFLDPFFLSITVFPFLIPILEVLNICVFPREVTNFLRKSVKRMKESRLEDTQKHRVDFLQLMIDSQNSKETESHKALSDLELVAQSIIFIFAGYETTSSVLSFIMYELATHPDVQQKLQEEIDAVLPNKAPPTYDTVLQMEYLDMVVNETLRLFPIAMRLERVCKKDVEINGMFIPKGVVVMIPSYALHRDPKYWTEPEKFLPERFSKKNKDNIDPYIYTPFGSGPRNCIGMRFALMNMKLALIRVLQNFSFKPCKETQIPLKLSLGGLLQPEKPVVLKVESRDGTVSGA
In short: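 P450-Glo CYP3A4 system with proluciferin substrate; compounds preincubated 10 min RT with enzyme-substrate mix, then NADPH regeneration added for 1 h RT. Detection reagent 20 min, luminescence read as relative luminescence units.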

[15] = biological target: Nuclear receptor subfamily 1 group I member 2 (Homo sapiens) (UniProt O75469); test: Human pregnane X receptor (PXR) activation by small molecules, qHTS assay (AID 1346985); also: nearly all actives have a fitted effect of over 40% in size; also: potency is read from the fitted curve at half-maximal effect
In short: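 DPX-2 cells (HepG2 co-transfected with a PXR response element and a CYP3A4-promoter luciferase construct) were seeded at 2,000 per well, rested 5 hr at 37C, then exposed to DMSO-dissolved compounds for 24 hr. Activation was read as luciferase luminescence.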

[16] = biological target: Nuclear receptor subfamily 1 group I member 2 (Homo sapiens) (UniProt O75469); test: CYP3A4 induction through human pregnane X receptor (PXR) by small molecules, qHTS assay (AID 1346984); also: nearly all actives have a fitted effect of over 40% in size
In short: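 HepG2-derived DPX-2 line carrying PXR plus a CYP3A4-promoter luciferase reporter; cells plated 5 hr, compound-exposed 24 hr at 37C. CYP3A4 activity probed with 3uM (final) Luciferin-IPA for 3hr, then luciferase read after One-Glo.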
% is scaled to controls: 0 for no effect and ±100 for the full control effect.

CC1(C)[C@@H](OC(=O)CCC(=O)O)CC[C@]2(C)[C@H]3C(=O)C=C4[C@@H]5C[C@@](C)(C(=O)O)CC[C@]5(C)CC[C@@]4(C)[C@]3(C)CC[C@@H]12
inactive: Potency [1] | Potency [2] | Potency [3] | Potency [4] | Potency [5] | max activation [6] -0.478% | Potency [7]

CN1C(=O)c2ccccc2C1=O
inactive: Potency [1] | Potency [2] | Potency [3] | Potency [5] | Potency [8] | Potency [9] | Potency [7]
active: Potency [10] 79.6 µM | Potency [11] 10 µM | Potency [12] 24.5 µM

C/C=C\C/C=C/CCCCCCCCOC(C)=O
inactive: Potency [1] | Potency [2] | Potency [3] | Potency [5] | Potency [8]
active: Potency [9] 61.1 µM | Potency [13] 39.9 µM | Potency [10] 15.9 µM | Potency [12] 31.7 µM | Potency [14] 15.9 µM

C=CC(=O)OCC1CC2CC1C1CCC(COC(=O)C=C)C21 (centres undefined)
inactive: Potency [1] | Potency [2] | Potency [3] | Potency [8]
active: Potency [4] 48.6 µM | Potency [9] 34.4 µM | Potency [10] 5.03 µM | Potency [11] 17.8 µM | Potency [12] 35.6 µM

CC[C@]1(O)C[C@H]2CN(CCc3c([nH]c4ccccc34)[C@@](C(=O)OC)(c3cc4c(cc3OC)N(C=O)[C@H]3[C@@](O)(C(=O)OC)[C@H](OC(C)=O)[C@]5(CC)C=CCN6CC[C@]43[C@@H]65)C2)C1
inactive: Potency [1] | Potency [3] | Potency [5] | Potency [13] | Potency [10] | Potency [11] | Potency [12] | Potency [7]
active: Potency [15] 8.91 µM | Potency [14] 12.3 µM

CC(C)(O)c1ccc(CNC(=O)c2cccnc2Oc2ccc3nonc3c2)cc1
active: Potency [14] 25.2 µM
inactive: Potency [1] | Potency [2] | Potency [3] | Potency [5] | Potency [9] | Potency [7]

O=C1c2ccccc2C(=O)C1(O)O
active: Potency [4] 54.8 µM | Potency [9] 61.4 µM | Potency [13] 35.8 µM | Potency [10] 71.4 µM
inactive: Potency [1] | Potency [5] | Potency [7]

COC(=O)c1nc(Cl)c(Cl)nc1N
inactive: Potency [1] | Potency [3] | Potency [5] | Potency [13] | Potency [10] | Potency [11] | Potency [7]
active: Potency [4] 8.41 µM | Potency [9] 10.6 µM | Potency [12] 4.36 µM

C/C=C(/C(=C/C)c1ccc(O)cc1)c1ccc(O)cc1
inactive: Potency [1] | Potency [2] | Potency [5] | Potency [9] | max activation [6] 0.107% | Potency [16] | Potency [15] | Potency [13] | Potency [12] | Potency [7]

CCOc1ccc(Cc2nccc3cc(OCC)c(OCC)cc23)cc1OCC
active: Potency [2] 26.6 µM | Potency [4] 11.9 µM | Potency [8] 29.8 µM | Potency [9] 3.35 µM | Potency [10] 7.76 µM | Potency [11] 4.9 µM
inactive: Potency [3] | Potency [5] | max activation [6] -4.93% | Potency [12]

Cc1[nH]cnc1CN1CCc2c(c3ccccc3n2C)C1=O
active: Potency [11] 2.19 µM | Potency [12] 0.812 µM
inactive: Potency [2] | Potency [3] | Potency [4] | Potency [5] | Potency [8] | Potency [9] | max activation [6] 1.25% | Potency [16] | Potency [15]

O=C(CCCN1CC=C(n2c(=O)[nH]c3ccccc32)CC1)c1ccc(F)cc1
inactive: Potency [1] | Potency [3] | Potency [4] | Potency [5] | Potency [8] | max activation [6] 0.857% | Potency [16] | Potency [10] | Potency [11] | Potency [12] | Potency [14]
active: Potency [13] 2.45 µM

CC(=O)N/N=C/c1ccc([N+](=O)[O-])o1
active: Potency [4] 29.8 µM
inactive: Potency [1] | Potency [3] | Potency [5] | Potency [8] | max activation [6] -3.83% | Potency [16] | Potency [15] | Potency [13] | Potency [10] | Potency [7] | Potency [14]

COC(=O)C1=C(C)NC(C)=C(C(=O)O[C@@H]2CCCN(Cc3ccccc3)C2)[C@@H]1c1cccc([N+](=O)[O-])c1
active: Potency [4] 29.8 µM | Potency [9] 2.11 µM | Potency [13] 15.5 µM | Potency [10] 4.9 µM
inactive: Potency [1] | Potency [3] | Potency [5]

CCCCCCCCOc1ccc(C(=O)O)cc1
active: Potency [9] 60.4 µM | Potency [10] 49.7 µM
inactive: Potency [1] | Potency [3] | Potency [5] | Potency [8] | Potency [13] | Potency [12] | Potency [7] | Potency [14]

OCCN1CCN(CCCN2c3ccccc3Sc3ccc(Cl)cc32)CC1
inactive: Potency [1] | max activation [6] 5.45% | Potency [15]
active: Potency [2] 29.8 µM | Potency [4] 29.8 µM | Potency [8] 26.6 µM | Potency [9] 10.6 µM | Potency [7] 2.68 µM

CN1CCCC(CC2c3ccccc3Sc3ccccc32)C1 (centres undefined)
inactive: Potency [1] | Potency [5] | Potency [8] | Potency [9] | max activation [6] -1.72% | Potency [15] | Potency [12] | Potency [14]
active: Potency [2] 29.8 µM | Potency [13] 0.389 µM | Potency [10] 7.76 µM | Potency [7] 4.77 µM

Oc1cccc(O)c1O
inactive: Potency [1] | Potency [3] | Potency [5] | max activation [6] -5.99% | Potency [16] | Potency [15] | Potency [7] | Potency [14]
active: Potency [9] 60.6 µM | Potency [10] 70.4 µM

N#[N+]c1ccc2c(S(=O)(=O)[O-])cccc2c1O
active: Potency [13] 31.7 µM | Potency [10] 20 µM | Potency [11] 39.9 µM
inactive: Potency [1] | Potency [3] | Potency [5] | Potency [8] | Potency [9] | Potency [7]

Cc1cc2c(OCC(CNC(C)(C)C)OC(=O)c3ccccc3)cccc2[nH]1 (centres undefined)
active: Potency [13] 0.692 µM | Potency [10] 38.9 µM | Potency [11] 7.76 µM
inactive: Potency [2] | Potency [3] | Potency [4] | Potency [5] | Potency [8] | Potency [9] | max activation [6] -3.65% | Potency [16] | Potency [15] | Potency [12]
